ATXN2 expr inh: inhibitors of ATXN2 expression; HEK-293 ATXN2-luciferase reporter, luminescence, 24 h; Potency, µM (highest dose often 57 µM), inactives show at the top dose activity change, negative = inhibition, most hits filed as inhibitors; 360,000 compounds, 0.72% hits; AID 1745845; further: on the % scale 0 is the no-effect control and ±100 the full control effect; nearly all actives have a fitted effect of over 55% in size
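ATXN2-luciferase reporter cells (luciferase flanked by upstream and downstream ATXN2 gene portions) were treated 24 h at 37 °C with compounds at up to 57 uM. SteadyGlo luminescence gave expression; GF-AFC fluorescence gave viability.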
HT1080 IDH1KD tx: toxicity to HT-1080 IDH1 knockdown cells (counter line); 360,000 compounds, 2% hits; AID 686971; HT-1080 IDH1 knockdown viability, ATP luminescence, 48 h; Potency, µM (highest dose often 46.1 µM), for the others: at the highest dose activity, negative = toxicity, hits mostly cytotoxic;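 further: 0% = DMSO wells and -100% = cell-free medium wells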
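IDH1KD HT-1080 cells, 750/well, RPMI + 5% FBS; compound pinned after 2 h settling; 48 h, 37 °C; CellTiter-Glo luminescence; % activity normalised to DMSO and no-cell wells; curves fitted, classed by r2 and efficacy.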
HT1080-NT tox: kills 2HG-producing HT-1080-NT fibrosarcoma cells. HT-1080-NT fibrosarcoma viability, CellTiter-Glo ATP luminescence, 48 h. Potency, µM (highest dose often 46.1 µM), for the others: at the highest dose activity, negative = less viability, usual class: cytotoxic. 360,000 compounds, 1.6% hits. AID 686970;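 further: NT is the 2HG producing partner of a matched IDH1 knockdown line; 0% = DMSO-treated cells and -100% = media-only wells without cells; nearly all actives have a fitted effect of over 55% in size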
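Toxicity toward the 2HG-producing NT line was scored as %Activity, normalised to DMSO and no-cell wells, from CellTiter-Glo luminescence after 48 hours' treatment.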
S2 tox: cell viability loss in ATXN counter-screen; S2 cells (HEK-293 line with an ATXN2-luciferase reporter) viability, CellTiter-Fluor protease fluorescence, 24 h; Potency, µM (highest dose often 56.7 µM), usual class: cytotoxic; 400,000 compounds, 0.49% hits; AID 651635; further: nearly all actives have a fitted effect of over 40% in size
HepG2 viability: HepG2 cytotoxicity, counter-screen for TGF-b inhibitors; HepG2 CAGA-GFP viability, ATP luminescence, 18 h; Potency, µM (top dose mostly 46.1 µM), for the others: at the top dose activity change, negative = cytotoxicity, hits mostly cytotoxic; 410,000 compounds, 0.76% hits
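HepG2 CAGA-GFP cells (1000/well, DMEM with 1% FBS) received compound, then TGF-beta at 500 pg/mL final, and were incubated 18 hours at 37 degrees C. Viability was read by CellTiter-Glo luminescence. Media-only wells were set as complete cell-killing and DMSO as no toxicity.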
TGFb SMAD3 inh: blocks TGF-b signaling | HepG2 CAGA-GFP TGF-b/SMAD3 reporter, GFP fluorescence, 18 h; TGF-beta stimulated, 500 pg/mL final | Potency, µM (highest dose often 46.1 µM), inactives show at the top dose activity, negative = inhibition, actives largely listed as inhibitors | 410,000 compounds, 1.2% hits; further: on the % scale 0 is the no-effect control and ±100 the full control effect; nearly all actives have a fitted effect of over 65% in size
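HEPG2 CAGA-GFP cells (1000/well, DMEM with 1% FBS) were pre-incubated 2 h at 37 degrees C, given compound by pin tool, then stimulated with TGF-beta at 500 pg/mL final for 18 h before per-cell GFP fluorescence imaging.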
The depositor's hits bear a star; i = inactive; ? = inconclusive; nt = no result shown; ! = not confirmed by another sample. Most compounds without a hit are left out; they make up all but 3.9% or so of the library. The call rests on the fitted dose curve; in most records, active means well fitted curve in the direction sought with a large enough effect; inconclusive means small, poorly fitted or top-dose-only effect, or another doubt; inactive means no such curve, though single readings can be large; an effect the other way counts as inactive or inconclusive. Potency means the concentration at half of the fitted maximal effect.

SMILES	ATXN2 expr inh	HT1080 IDH1KD tx	HT1080-NT tox	S2 tox	HepG2 viability	TGFb SMAD3 inh
COc1ccc(N2C(=O)[C@@H]3C[C@H]2CN3Cc2ccc3nccnc3c2)cc1Cl	nt	nt	nt	i	nt	nt
Cn1c(CCCNC(=O)c2ccccc2)nc2ccccc21	1.5%	15.0%	7.2%	i	-22.3%	-22.5%
Nc1nc2ccc(Cl)cc2cc1C(=O)NCCc1ccc(O)cc1	nt	?	-14.8%	nt	nt	nt
CCNc1ccc(-c2nc(-c3ccco3)no2)cc1[N+](=O)[O-]	107.3%	nt	nt	i	-4.9%	?
CCC(C)Nc1nc(N)c([N+](=O)[O-])c(Nc2cc(OC)ccc2OC)n1 (stereo not given)	?	?	?	?	15.9%	?
CCC(C)NCCCOc1ccc(Cl)cc1C(C)(C)C (stereo not given)	-4.7%	-15.7%	-7.8%	i	-34.4%	-25.2%
Cc1cccc(COCC(CC(C)C)N2CCN(C(=O)c3ccc(C(F)(F)F)cc3)CCC2=O)c1 (stereo not given)	-28.7%	-4.7%	0.3%	?	-12.2%	?
Cc1ccc(C)c(-n2sc3ccc(F)cc3c2=O)c1	?	?	20.6µM*	?	-52.6%	10µM*
COC(=O)c1cc(NC(=O)c2ccc3c(c2)N(Cc2cccc(Cl)c2)C(=O)c2ccccc2S3=O)cc(C(=O)OC)c1 (stereo not given)	9.2%	nt	nt	i	-2.2%	18.2%
O=CNc1cc(-c2cccc(F)c2)cn2c(-c3ccc(F)cc3)cnc12	-29.7%	18.0%	0.5%	i	-10.6%	?
O=C(Nc1cccc(-c2csc(Nc3ccc(Cl)cc3)n2)c1)c1ccccc1	?	?	?	15.8µM*	-17.3%	?
CC/C(=C/c1ccccc1OC)c1cc(-c2ccccc2)cc2oc3ccccc3c12	nt	nt	nt	nt	9.3%	-4.3%
CCc1ccc(CN(C(=O)Nc2cccc(Cl)c2)c2ccccn2)cc1	22.7%	nt	nt	i	-16.6%	-21.5%
COc1cc(C(CCN2CCCC(C)C2)c2c(OC)cc(OC)c3c(-c4ccccc4)cc(=O)oc23)cc(OC)c1OC (stereo not given)	?	?	18.4µM*	nt	-4.5%	-6.0%
CCOC(=O)c1cc(-c2ccc(OC)cc2)n(CCC(=O)NC2CCCCC2)c1C	nt	nt	nt	nt	-15.5%	?
Cc1ccc(Cc2nc3ccccc3nc2SCC(=O)N2CCCCC2C)cc1 (stereo not given)	?	nt	nt	?	-36.6%	15.8µM*
Cc1cc(C)cc(OC(=O)c2snnc2C)c1	-6.7%	nt	nt	i	-4.9%	9.0%
CC(C)c1ccc2c(c1)CCC1C(C)(CN)CCCC21C (stereo not given)	35.5µM*	20.6µM*	?	nt	11.2µM*	?
CCCC(=O)Nc1nc2ccc(S(=O)(=O)N3CCCCC3)cc2s1	-15.9%	4.11µM*	?	?	-8.3%	-32.6%
C=CC(C)(C)c1c2occc2c(O)c2ccc(=O)oc12	-24.5%	?	?	?	-25.5%	?
CC(C=CC1=C(C)CCCC1(C)C)=CC=CC(C)=CC(=O)O	-17.4%	nt	nt	nt	nt	nt
N#Cc1nc(-c2cccc3ccccc23)oc1NCCN1CCCCC1	-13.8%	?	?	i	22.4µM*	0.0%
COc1ccc(CCNC(=O)CCc2c(C)nc3c(c(C)nn3-c3ccccc3)c2C)c(OC)c1	5.2%	nt	nt	i	-2.0%	-34.5%
C#C[C@]1(O)CC[C@H]2[C@H]3CCc4cc(OC)ccc4[C@H]3CC[C@@]21C	-1.2%	nt	nt	nt	nt	nt
COc1ccccc1S(=O)(=O)Cc1ccc(C(=O)N2CCN(c3cccc(Cl)c3)CC2)o1	?	20.6µM*	?	?	-3.5%	7.9%
SMILES	ATXN2 expr inh	HT1080 IDH1KD tx	HT1080-NT tox	S2 tox	HepG2 viability	TGFb SMAD3 inh
O=C(COc1ccccc1CNCc1ccccc1)Nc1ccccc1	-16.5%	11.2µM*	?	?	-43.9%	-5.5%
COC(=O)c1ccccc1NC(=O)c1nc(S(=O)(=O)Cc2cccc(C)c2)ncc1Cl	nt	nt	nt	nt	3.9%	-3.4%
Fc1cccc(Nc2c3c(nc4ccccc24)CCC3)c1	?	-8.7%	-6.5%	?	-19.4%	-26.5%
Cc1ccccc1OCC(=O)N/N=C/c1cn(Cc2ccccc2)c2ccccc12	-22.7%	?	?	i	-30.8%	8.91µM*
COc1ccc(C(=O)N/N=C/c2ccc(N(C)c3ccccc3)cc2)cc1	26.7µM*	-12.8%	-22.6%	i	-16.7%	0.0%
O=[N+]([O-])c1cccc(NC(=S)NCc2ccncc2)c1	-11.3%	6.2%	2.2%	?	-17.3%	-6.7%
N#Cc1ccc(-c2csc(NNC(=O)c3ccccc3)n2)cc1	-21.2%	10.3µM*	-4.2%	i	-7.4%	-24.4%
O=[N+]([O-])c1cc(Br)c(Nc2ccccc2)c([N+](=O)[O-])c1	nt	3.26µM*	?	12.6µM*	-121.2%	17.8µM*
CCOC(=O)c1cc(-c2ccccc2)n(CCCC(=O)Nc2cc(C)ccc2OC)c1C	nt	nt	nt	nt	-23.0%	-6.9%
O=C(COC(=O)Cc1ccccc1F)Nc1ccc(F)cc1F	-9.9%	25.0%	9.0%	i	3.55µM*	0.9%
COc1ccc(-c2ccc(CCC(=O)O)n2-c2cc(OC)ccc2OC)cc1	nt	?	23.1µM*	i	-21.5%	-10.1%
S=C(Nc1ccc(Nc2ccccc2)cc1)Nc1ccccn1	-34.6%	16.4µM*	?	i	-2.7%	?
C=CCc1cccc(/C=N/NC(=O)c2ccccc2OC)c1O	?	16.4µM*	?	i	-35.1%	-22.8%
Cc1ccccc1-n1cc(CNC(=O)CN2Cc3ccccc3OC(C)C2)cn1 (stereo not given)	nt	nt	nt	i	nt	nt
FC(F)(F)c1nnc(-c2ccccc2)nc1Sc1ccc(Cl)cc1	28.2µM*	?	?	nt	-5.4%	0.0%
COc1ccc(NC(=S)NN(C)C(=S)Nc2ccc(OC)cc2)cc1	4.4%	1.3µM*	1.46µM*	i	9.2%	0.0%
Cn1cccc1/C=C1\SC(=Nc2ccccc2)NC1=O	nt	5.17µM*	?	?	-2.5%	?

High-throughput results: PubChem, National Center for Advancing Translational Sciences (NCATS)
